We go through 15 targets from the supplement of paper PMC10849652.

The full data set covers some 8,800 targets. This sample favours those with a hit. About 0.5% of all pairs of compound and target were hits. Values without a mark were called inactive.

Holding throughout (assay): log2 fold change, soluble protein after heating vs DMSO (PISA); higher = thermal stabilisation; K562 lysate, 10 uM; active = over 0.2 and 3.5 SD of the protein, either way, in both replicates (recomputed)
Compound in one experiment: CS(=O)(=O)CCNCc1ccc(-c2ccc3ncnc(Nc4ccc(OCc5cccc(F)c5)c(Cl)c4)c3c2)o1 [lapatinib]
The method, boiled down:
(§1)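 Log-two fold change in thermal stability relative to solvent controls is reported from duplicates. For each sample, crude K562 extract from dounce-homogenised pellets in PBS pH 7.4 with 1 mM MgCl2, at 1 mg/mL protein, was treated with 10 μM compound for 30 min. Aliquots heated for 3 min across 48°C-58°C were pooled, brought to 0.5% NP-40 at 4°C and cleared at 21,000xg for 90 min. The supernatant was quantified by TMTpro 16plex LC-MS/MS with channel sums equalised.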

Compound in a further experiment: C[C@H](Nc1ncnc2nc[nH]c12)c1cc2cccc(Cl)c2c(=O)n1-c1ccccc1 [duvelisib]
The method, boiled down: as §1

Compound in a further experiment: Cc1cc(Nc2cc(N3CCN(C)CC3)nc(Sc3ccc(NC(=O)C4CC4)cc3)n2)n[nH]1 [tozasertib]
The method, boiled down: as §1

Compound in a further experiment: Cc1nc(Nc2ncc(C(=O)Nc3c(C)cccc3Cl)s2)cc(N2CCN(CCO)CC2)n1 [dasatinib]
The method, boiled down: as §1

Compound in experiment [1]: Cn1cc(-c2ccc3c(c2)CCN3C(=O)Cc2cccc(C(F)(F)F)c2)c2c(N)ncnc21
The method, boiled down: as §1

Compound in experiment [2]: NC(=O)c1cnc(N[C@@H]2CCCC[C@@H]2N)nc1Nc1cccc(-n2nccn2)c1
The method, boiled down: as §1

Compound in experiment [3]: NC1(c2ccc(-c3nc4ccn5c(=O)[nH]nc5c4cc3-c3ccccc3)cc2)CCC1
The method, boiled down: as §1

Compound in another experiment: CS(=O)(=O)N1CCN(Cc2cc3nc(-c4cccc5[nH]ncc45)nc(N4CCOCC4)c3s2)CC1 [pictilisib]
The method, boiled down: as §1

Compound in experiment [4]: C[C@H](C1=CC=C(C=C1)C(=O)NC2=C3C=CNC3=NC=C2)N
The method, boiled down:
as §1

Compound in a further experiment: Cc1cc(Nc2cc(CN3CCOCC3)c3nc(C)c(Cc4ccc(Cl)cc4F)n3n2)n[nH]1 [gandotinib]
The method, boiled down: as §1

Compound in the next experiment: Cc1ccc(NC(=O)c2ccc(CN3CC[C@H](N(C)C)C3)c(C(F)(F)F)c2)cc1Nc1nccc(-c2cncnc2)n1 [bafetinib]
The method, boiled down:
as §1

Compound in experiment [5]: Cc1cccc(CC(=O)N2CCc3c2ccc(-c2cn(C)c4ncnc(N)c24)c3F)n1
The method, boiled down: as §1

Compound in another experiment: Cc1cn(-c2cc(NC(=O)c3ccc(C)c(Nc4nccc(-c5cccnc5)n4)c3)cc(C(F)(F)F)c2)cn1 [nilotinib]
The method, boiled down: as §1

Compound in experiment [6]: Cc1nc(Nc2n[nH]c3c2CN(C(=O)N[C@H](CN(C)C)c2ccccc2)C3(C)C)c2sccc2n1
The method, boiled down: as §1

Compound in experiment [7]: Cc1ncc(-c2ccnc(Nc3ccc(S(C)(=O)=O)cc3)n2)n1C(C)C
The method, boiled down: as §1

Compound in a further experiment: Cn1cncc1[C@@](N)(c1ccc(Cl)cc1)c1ccc2c(c1)c(-c1cccc(Cl)c1)cc(=O)n2C [tipifarnib]
The method, boiled down: as §1

Compound in another experiment: C[C@@H](Oc1cc(-c2cnn(C3CCNCC3)c2)cnc1N)c1c(Cl)ccc(F)c1Cl [crizotinib]
The method, boiled down:
as §1

Compound in the next experiment: Cc1ccc(-n2nc(C(C)(C)C)cc2NC(=O)Nc2ccc(OCCN3CCOCC3)c3ccccc23)cc1 [doramapimod]
The method, boiled down:
as §1

Compound in a further experiment: Cn1cc(CNCC2CCN(c3ncc(C(=O)NO)cn3)CC2)c2ccccc21 [quisinostat]
The method, boiled down:
as §1

Compound in experiment [8]: NC(=O)Nc1cc(-c2cccc(F)c2)sc1C(=O)N[C@H]1CCCNC1
The method, boiled down:
as §1

Chain of UniProt Q86SX3 (Q86SX3 whole entry, looked up): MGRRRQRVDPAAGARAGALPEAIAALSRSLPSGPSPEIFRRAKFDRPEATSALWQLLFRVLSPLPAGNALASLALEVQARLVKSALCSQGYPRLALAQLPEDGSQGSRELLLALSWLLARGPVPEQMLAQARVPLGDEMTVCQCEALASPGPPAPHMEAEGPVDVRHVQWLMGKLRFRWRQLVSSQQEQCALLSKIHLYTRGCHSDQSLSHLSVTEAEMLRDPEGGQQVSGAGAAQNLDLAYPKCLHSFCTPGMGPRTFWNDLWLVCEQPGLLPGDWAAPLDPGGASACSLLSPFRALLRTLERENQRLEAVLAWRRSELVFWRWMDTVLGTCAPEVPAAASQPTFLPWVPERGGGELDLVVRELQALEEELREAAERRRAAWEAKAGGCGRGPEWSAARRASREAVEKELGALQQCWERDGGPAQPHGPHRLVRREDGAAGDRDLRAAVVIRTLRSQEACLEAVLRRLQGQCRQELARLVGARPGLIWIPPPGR
Chain of UniProt P36897 (P36897 whole entry, looked up): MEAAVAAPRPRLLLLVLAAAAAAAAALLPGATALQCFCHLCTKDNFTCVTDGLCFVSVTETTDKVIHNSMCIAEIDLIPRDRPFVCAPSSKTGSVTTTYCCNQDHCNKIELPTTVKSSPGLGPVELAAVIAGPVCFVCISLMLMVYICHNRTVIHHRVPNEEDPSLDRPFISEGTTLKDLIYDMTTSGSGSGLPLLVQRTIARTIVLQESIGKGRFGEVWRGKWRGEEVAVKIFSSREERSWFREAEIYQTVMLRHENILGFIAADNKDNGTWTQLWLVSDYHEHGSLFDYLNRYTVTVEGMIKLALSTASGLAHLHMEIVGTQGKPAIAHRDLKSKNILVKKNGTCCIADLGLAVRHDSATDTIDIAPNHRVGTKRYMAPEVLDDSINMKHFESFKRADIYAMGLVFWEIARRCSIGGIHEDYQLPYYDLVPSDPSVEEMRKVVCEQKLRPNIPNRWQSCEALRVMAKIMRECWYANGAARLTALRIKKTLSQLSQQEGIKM
Chain of UniProt O43399 (O43399 whole entry, looked up): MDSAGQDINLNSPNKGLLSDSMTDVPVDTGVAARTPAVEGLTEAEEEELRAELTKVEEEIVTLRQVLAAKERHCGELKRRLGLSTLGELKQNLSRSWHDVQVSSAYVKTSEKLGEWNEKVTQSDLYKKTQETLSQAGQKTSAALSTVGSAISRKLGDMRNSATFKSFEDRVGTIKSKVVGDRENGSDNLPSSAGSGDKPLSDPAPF
Chain of UniProt Q8TDI8 (Q8TDI8 whole entry, looked up): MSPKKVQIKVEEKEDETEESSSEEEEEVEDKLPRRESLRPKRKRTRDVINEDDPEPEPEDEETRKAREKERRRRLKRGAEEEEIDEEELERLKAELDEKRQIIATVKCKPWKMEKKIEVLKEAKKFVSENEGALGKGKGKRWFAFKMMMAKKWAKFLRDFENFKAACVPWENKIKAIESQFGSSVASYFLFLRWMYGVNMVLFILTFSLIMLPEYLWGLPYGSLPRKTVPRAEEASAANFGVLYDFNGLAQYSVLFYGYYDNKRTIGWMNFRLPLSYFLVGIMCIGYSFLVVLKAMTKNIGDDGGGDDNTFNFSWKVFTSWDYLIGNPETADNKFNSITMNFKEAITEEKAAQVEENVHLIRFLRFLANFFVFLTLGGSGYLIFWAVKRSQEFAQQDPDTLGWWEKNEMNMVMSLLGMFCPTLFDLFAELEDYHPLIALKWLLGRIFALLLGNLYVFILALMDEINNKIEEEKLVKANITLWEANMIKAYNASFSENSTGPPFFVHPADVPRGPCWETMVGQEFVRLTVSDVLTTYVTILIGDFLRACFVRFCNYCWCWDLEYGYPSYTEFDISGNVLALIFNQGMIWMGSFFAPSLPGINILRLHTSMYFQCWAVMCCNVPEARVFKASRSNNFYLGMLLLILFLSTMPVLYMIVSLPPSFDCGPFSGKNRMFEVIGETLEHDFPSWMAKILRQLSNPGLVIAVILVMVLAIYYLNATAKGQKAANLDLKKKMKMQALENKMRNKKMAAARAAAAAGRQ
Chain of UniProt Q6P9G4 (Q6P9G4 whole entry, looked up): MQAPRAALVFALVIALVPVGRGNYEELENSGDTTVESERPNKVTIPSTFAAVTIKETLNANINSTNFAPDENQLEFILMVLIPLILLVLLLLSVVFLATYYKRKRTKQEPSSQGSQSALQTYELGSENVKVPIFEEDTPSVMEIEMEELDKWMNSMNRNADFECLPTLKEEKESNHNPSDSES
Chain of UniProt P42167 (P42167 whole entry, looked up): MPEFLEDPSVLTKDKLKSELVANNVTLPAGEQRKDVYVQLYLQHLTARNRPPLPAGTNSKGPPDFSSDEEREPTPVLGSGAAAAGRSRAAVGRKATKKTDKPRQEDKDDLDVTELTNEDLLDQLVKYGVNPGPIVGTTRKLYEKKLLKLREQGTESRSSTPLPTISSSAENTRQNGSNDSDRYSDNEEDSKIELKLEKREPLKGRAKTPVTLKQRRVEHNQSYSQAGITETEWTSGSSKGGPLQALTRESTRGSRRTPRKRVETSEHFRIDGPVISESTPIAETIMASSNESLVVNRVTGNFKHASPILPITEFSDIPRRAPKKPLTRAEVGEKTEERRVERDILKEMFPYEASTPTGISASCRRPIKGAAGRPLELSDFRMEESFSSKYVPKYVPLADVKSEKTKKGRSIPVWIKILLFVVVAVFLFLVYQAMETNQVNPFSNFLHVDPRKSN
Chain of UniProt Q6Q0C0 (Q6Q0C0 whole entry, looked up): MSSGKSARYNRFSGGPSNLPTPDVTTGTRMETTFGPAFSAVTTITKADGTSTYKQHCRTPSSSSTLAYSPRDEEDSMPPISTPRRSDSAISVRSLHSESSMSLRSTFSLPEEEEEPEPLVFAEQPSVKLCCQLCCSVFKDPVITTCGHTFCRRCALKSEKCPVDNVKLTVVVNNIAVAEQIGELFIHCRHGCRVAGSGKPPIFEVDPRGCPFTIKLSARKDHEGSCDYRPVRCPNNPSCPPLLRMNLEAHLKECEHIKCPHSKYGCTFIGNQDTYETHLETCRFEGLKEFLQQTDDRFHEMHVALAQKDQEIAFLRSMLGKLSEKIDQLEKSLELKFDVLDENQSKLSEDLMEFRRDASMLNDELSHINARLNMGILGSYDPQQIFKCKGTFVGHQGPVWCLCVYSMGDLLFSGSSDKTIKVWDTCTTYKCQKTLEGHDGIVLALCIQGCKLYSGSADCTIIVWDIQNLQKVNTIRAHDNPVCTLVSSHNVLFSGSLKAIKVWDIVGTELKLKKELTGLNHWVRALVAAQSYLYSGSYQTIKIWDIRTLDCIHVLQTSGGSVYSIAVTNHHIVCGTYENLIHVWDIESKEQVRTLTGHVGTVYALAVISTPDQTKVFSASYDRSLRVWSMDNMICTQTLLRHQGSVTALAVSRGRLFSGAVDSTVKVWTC

For the target UBR4 isoform 4 (UniProt Q5T4S7), the log2 fold change is 0.146 with lapatinib; -0.143 in the experiment with duvelisib; 0.079 with tozasertib; -0.083 in the experiment with dasatinib; -0.158 in experiment [1]; -0.078 in [2]. Besides, the log2 fold change in [3] was 0.049.

For TPD52L2 isoform 3 (UniProt O43399), the log2 fold change with pictilisib is -0.112; in experiment [4] it was -0.155; with gandotinib it was 0.377; with bafetinib it was -0.102; in experiment [5], -0.124; with nilotinib, 0.055. For the same target, the log2 fold change in experiment [6] was 0.035; in [7] it was 0.008; in the experiment with tipifarnib, 0.134; in experiment [3], 0.074.

In the case of TEDC1 (UniProt Q86SX3), the log2 fold change in the experiment with lapatinib was -0.064; with crizotinib, -0.078; with duvelisib, 0.159; with tozasertib it was -0.103; with doramapimod it was 0.009; in the experiment with nilotinib, 0.015. Moreover, the log2 fold change in experiment [6] was -0.016; with dasatinib, 0.087; in experiment [7], -0.038; in [1] it was 0.05; with quisinostat, 0.161; in the experiment with tipifarnib, -0.049. The values for the log2 fold change in experiment [8], in [2] and in [3] were -0.074, 0.104 and -0.022, respectively.

As to TMPO isoform 2 (UniProt P42167), the log2 fold change with pictilisib is 0.04; with duvelisib, -0.041; with tozasertib, -0.029; with bafetinib, -0.026; in the experiment with dasatinib it was -0.042; in experiment [1], -0.072.

With TJP1 (UniProt G3V1L9), the log2 fold change with pictilisib is 0.157; with crizotinib, 0.068; in experiment [4], 0.027; in the experiment with duvelisib, -0.042; with gandotinib, 0.071; with doramapimod, -0.209. Besides, the log2 fold change was -0.047 with bafetinib; 0.059 in experiment [5]; 0.093 in the experiment with nilotinib; 0.051 in experiment [6]; 0.083 with dasatinib; 0.11 in experiment [7]. In addition, the log2 fold change in experiment [1] is -0.139; with quisinostat, 0.137; with tipifarnib, -0.078; in experiment [8] it was 0.022; in [3], -0.08.

As for TCF3 (UniProt X6REB3), the log2 fold change in experiment [4] was -0.081; with gandotinib, 0.269; in experiment [5] it was 0.105.

As for TGFBR1 isoform 2 (UniProt P36897), the log2 fold change with duvelisib was -0.004; with tozasertib, 0.022; in [1], -0.03; in experiment [3] it was -0.117.

For TRAF7 (UniProt Q6Q0C0), the log2 fold change in the experiment with crizotinib is -0.01; in [4], -0.241; with duvelisib it was -0.029; with gandotinib it was -0.128; in the experiment with tozasertib, 0.124; with doramapimod, 0.122. Further, the log2 fold change in experiment [5] is 0.127; in the experiment with nilotinib it was 0.16; in [6], 0.027; in the experiment with dasatinib, -0.005; in [7], 0.154; in experiment [1], 0.163. Moreover, the log2 fold change is -0.035 with quisinostat, -0.1 with tipifarnib and -0.033 in [8].

Turning to UBAP2L (UniProt F8W726), the log2 fold change with lapatinib was -0.15; in the experiment with crizotinib it was 0.098; with doramapimod, -0.068; with quisinostat it was 0.11; in experiment [8], 0.043; in experiment [2], 0.099.

On to TJP1 (UniProt H0Y3R8), for which the log2 fold change in experiment [4] is 0.068; in the experiment with gandotinib it was -0.057; in experiment [5], -0.063.

In the case of UBAP2, A0A0D9SFI5, the log2 fold change with crizotinib is -0.037; in the experiment with doramapimod, -0.056; with quisinostat it was 0.151; in experiment [8], 0.111.

For TK1 (UniProt K7ERV3), the log2 fold change with pictilisib was -0.144; with crizotinib it was 0.075; in experiment [4], -0.07; with duvelisib it was -0.021; with gandotinib, 0.04; with tozasertib, 0.319 (active). Also, the log2 fold change in the experiment with doramapimod is 0.041; with bafetinib, -0.181; in [5], 0.01; with nilotinib, -0.024; in [6] it was -0.134; in the experiment with dasatinib, -0.114. Further, the log2 fold change in experiment [7] was 0.086; in experiment [1] it was 0.02; with quisinostat, -0.059; in the experiment with tipifarnib it was 0.059; in [8] it was 0.122; in experiment [3], -0.016.

For the target U2AF1L5 (UniProt P0DN76), the log2 fold change with lapatinib is 0.091; in [4], -0.904 (active); with duvelisib, 0.021; in the experiment with gandotinib, 0.114; with tozasertib, 0.207; in experiment [5] it was 0.342. Moreover, the log2 fold change is -0.033 with nilotinib; 0.061 in [6]; -0.012 in the experiment with dasatinib; 0.077 in [7]; 0.026 in experiment [1]; -0.01 with tipifarnib. Further, the results for the log2 fold change in experiment [2] and in [3] were 0.009 and -0.022, respectively.

On to TMC1 (UniProt Q8TDI8), for which the log2 fold change was -0.134 with lapatinib; -0.262 with crizotinib; 0.074 with tozasertib; 0.252 with doramapimod; -0.073 with nilotinib; -0.049 in experiment [6]. The log2 fold change is -0.28 in [7]; -0.552 (active) in the experiment with quisinostat; 0.015 with tipifarnib; -0.058 in [8]; -0.006 in [2]; 0 in [3].

Regarding TMEM154 (UniProt Q6P9G4), the log2 fold change in the experiment with crizotinib is 0.035; with duvelisib it was 0.039; with tozasertib, 0.03; in the experiment with doramapimod, -0.146; in the experiment with dasatinib it was 0.058; in experiment [1], 0.07. Also, the log2 fold change with quisinostat was 0.103; in [8], -0.101.
